Data from the supplement of paper PMC11060735.
“And” between values parts separate entries of the source, which are not always exact repeats. Equal entries are not always repeated. ± gives the standard deviation of the averaged measurements. Over roughly 1,800 compounds, “GFP- (p16Ink4a-) cell count relative to negative-control wells” has its median near 0.99; the lowest 2% begin near 0.5. This excerpt belongs to a sample that is enriched for the lowest values.

Each molecule was assayed on mouse p16Ink4a+/- lung fibroblasts (INKBRITE, bleomycin-injured) (assay: GFP- (p16Ink4a-) cell count relative to negative-control wells (fold of vehicle); higher = more p16Ink4a- cells surviving). Conditions: 1 µM; 3 days.

| Structure (SMILES) | GFP- |
| --- | --- |
| CNCc1ccc(-c2[nH]c3cc(F)cc4c3c2CCNC4=O)cc1 [Rucaparib] | 0.817 ± 0.037 |
| O=C(NOCC(O)CO)c1cc(Br)c(F)c(F)c1Nc1ccc(I)cc1F (stereo unspecified) | 0.818 |
| CCc1cnn2c(NCc3ccc[n+]([O-])c3)cc(N3CCCC[C@H]3CCO)nc12 [Dinaciclib] | 0.383 |
| CCOC(=O)[C@H](CCc1ccccc1)N[C@@H](C)C(=O)N1Cc2cc(OC)c(OC)cc2C[C@H]1C(=O)O [Moexipril] | 0.982 |
| CCOc1ccc(Cc2cc([C@@H]3O[C@H](CO)[C@@H](O)[C@H](O)[C@H]3O)ccc2Cl)cc1 [Dapagliflozin] | 1.12 |
| CC(C)CN(C[C@@H](O)[C@H](Cc1ccccc1)NC(=O)O[C@H]1CCOC1)S(=O)(=O)c1ccc(N)cc1 [Amprenavir] | 1.01 |
| COc1ccc(CCc2nc3cc(-c4c(C)noc4C)ccc3n2C[C@H](C)N2CCOCC2)cc1Cl | 0.854 ± 0.4 |
| Cc1cc(NC(=O)Nc2ccc(N(C)C)cc2)c2cc(F)cc(F)c2n1 | 1.15 |
| COc1ccc(C(C)=O)c(O)c1 [Paeonol] | 1.18 |
| C=CC[N+]1([C@H]2C[C@H]3[C@@H]4CC[C@H]5C[C@H](O)[C@@H](N6CCOCC6)C[C@]5(C)[C@H]4CC[C@]3(C)[C@H]2OC(C)=O)CCCC1 [Rocuronium] | 0.894 |
| Cn1cc(C2=C(c3ccc(Cl)cc3Cl)C(=O)NC2=O)c2ccccc21 | 0.845 |
| C[C@H](NC(=O)[C@@H](O)c1cc(F)cc(F)c1)C(=O)N[C@@H]1C(=O)N(C)c2ccccc2-c2ccccc21 | 0.963 |
| Cc1cc(C)c(/C=C2\C(=O)Nc3ccccc32)[nH]1 [Semaxanib] | 0.862 |
| Nc1cc(C(Cl)=C(Cl)Cl)c(S(N)(=O)=O)cc1S(N)(=O)=O [Clorsulon] | 1.08 |
| CO/C(O)=C1\C(C)=NC(C)=C(C(=O)OCCN2CCN(C(c3ccccc3)c3ccccc3)CC2)C1c1cccc([N+](=O)[O-])c1 (stereo not drawn) [Manidipine] | 0.985 and 0.964 |
| Oc1ccc(-c2nc(-c3ccc(F)cc3)c(-c3ccncc3)[nH]2)cc1 | 1.02 |
| Cc1ccc(NC(=O)C2(c3ccc4c(c3)OC(F)(F)O4)CC2)nc1-c1cccc(C(=O)O)c1 [Lumacaftor] | 0.94 |
| CC1(C)Cc2c(-c3ccccc3)c(-c3ccc(Cl)cc3)c(CC(=O)O)n2C1 [Licofelone] | 0.892 |
| COc1cc(N2CCC(N(C)C)CC2)ccc1Nc1ncc(Cl)c(Nc2ccccc2P(C)(C)=O)n1 | 1.08 |
| Cn1c(=O)cc(N2CCC[C@@H](N)C2)n(Cc2cc(F)ccc2C#N)c1=O [Trelagliptin] | 0.941 |
| O=C1c2c(O)ccc(O)c2C(=O)c2c(NCCNCCO)ccc(NCCNCCO)c21 [Mitoxantrone] | 0.503 |
